D3 antag = blocks the human D3 dopamine receptor; hit rate 2.5% among 360,000; D3R cells, DiscoveRx beta-arrestin luminescence, antagonist mode; hits give low values; max response, negative = inhibition, %; P35462; in the data active = max response below about -50%; inconclusive = no clear call, values can overlap the other calls
Target sequence (P35462 whole entry, looked up): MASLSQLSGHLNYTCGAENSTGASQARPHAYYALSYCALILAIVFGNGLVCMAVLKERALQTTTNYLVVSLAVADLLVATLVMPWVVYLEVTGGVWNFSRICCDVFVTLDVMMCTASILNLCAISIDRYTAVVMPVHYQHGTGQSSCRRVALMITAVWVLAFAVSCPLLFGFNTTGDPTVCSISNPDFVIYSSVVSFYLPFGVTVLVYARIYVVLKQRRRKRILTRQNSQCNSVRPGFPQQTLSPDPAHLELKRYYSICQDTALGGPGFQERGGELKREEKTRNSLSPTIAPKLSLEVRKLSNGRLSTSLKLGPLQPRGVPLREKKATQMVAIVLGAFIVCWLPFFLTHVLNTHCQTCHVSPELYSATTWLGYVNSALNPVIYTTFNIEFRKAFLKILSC
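Cells expressing the human receptor were seeded at 1500 cells/well, incubated overnight at 37 degrees C in 5% CO2, then exposed to library compounds with dopamine controls for 90 minutes at 37 degrees C before luminescent detection.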
D3 ag = agonists of human D3 dopamine receptor; P35462; D3R DiscoveRx beta-arrestin cells, luminescence, 90 min; max activation, %; hit rate 0.58% among 410,000; AID 652048; in the data active = max activation above about 30%
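Agonist mode: compounds and dopamine controls were applied to plated cells for 90 min at 37 degrees C after an overnight attachment at 1500 cells/well. Luminescent read-out followed 30 - 60 minutes at room temperature with DiscoveRx detection reagent.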
D1 agonist = agonists of human D1 dopamine receptor. activation, % at 2 µM. HEK293 T-REx D1 cells, calcium flux, agonist mode. AID 504660. hit rate 1% among 360,000; in the data active = activation above about 30%
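Inducible HEK293 T-REx D1 cells, force-coupled to calcium signalling, were plated at 4000 cells/well with tetracycline and held overnight at 30 C. After no-wash calcium dye loading, compound-evoked calcium rise over 180 s flagged agonists.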
D1 antagonist = blocks dopamine activation of the human D1 receptor; hit rate 3.2% among 360,000; P21728; HEK293 TREx D1 cells, calcium flux, dopamine EC80; hits give low values; activity change, negative = inhibition, % at 10 µM; in the data active = activity change below about -30%
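Cells carrying a force-coupled, tetracycline-inducible human D1 receptor report calcium flux. Each well gets a 10 s baseline, compound with 180 s monitoring, then an EC80 dopamine stimulus with a second 180 s kinetic read.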
D1 PAM = human D1 dopamine receptor positive modulation; hit rate 0.036% among 360,000; potentiation, % at 10 µM; P21728; HEK293 TREx D1 cells, calcium flux, dopamine EC20 potentiation; in the data active = potentiation above about 30%
Each line names hits and unclear results; the compound was inactive in the other large screens; ! = repeats disagree. A selection: hits, their analogues and other compounds. The true share with any hit is near 6%.

CCOc1ccccc1OCCCCN1CCCC1	D3 antag -63
Cc1ccccc1CNC(=O)c1ccc(Cl)c([N+](=O)[O-])c1	D1 antagonist -61
COc1cc(CSc2ncc(CO)n2Cc2ccc(C)cc2)cc(OC)c1	none (no result: D3 antag)
CC(C)c1ccc(OCC(O)CN2CCN(c3ccccc3)CC2)cc1 (configuration not stated)	D3 antag inconclusive, D3 ag 45
O=C(Cc1ccc(-c2ccccc2)cc1)NCCN1CCOCC1	D3 antag inconclusive
O=C(/C=C/c1cccnc1)/C=C/c1cccnc1	D3 antag -101.8
CCn1c(-c2cc(Br)cc(OC)c2O)nc2cc(S(=O)(=O)N(C)C)ccc21	D3 ag 37
COc1ccc(CC(=O)Nc2ccc(F)c(S(=O)(=O)N3CCOCC3)c2)cc1	none (no result: D1 agonist, D1 antagonist, D1 PAM)
O=C(NC(=S)Nc1ccc(N2CCCC2)cc1)c1ccccc1[N+](=O)[O-]	D1 antagonist -72
COc1ccc(CCC(=O)NNC(=O)c2ccc(F)cc2)cc1	D1 antagonist -30
CCN(CC)C(=O)C1CCCN(C/C=C/c2ccccc2[N+](=O)[O-])C1 (configuration not stated)	D1 antagonist -62
CN(CCC#N)C(=O)COC(=O)c1ccc(Cl)cc1O	D1 antagonist -34
Cc1noc2ncnc(N3CCCC(C(=O)Nc4cccc(C(F)(F)F)c4)C3)c12 (configuration not stated)	none (no result: D3 antag)
CCOC(=O)c1c(C)[nH]c(C(=O)OC)c1CCC(=O)OC	D1 antagonist -36
Cc1cn2c(=O)cc(COC(=O)c3cccc(NC(=O)COc4ccccc4C)c3)nc2s1	none (no result: D3 antag)
Cc1ccc(/C=N/NC(=O)c2ccc(-n3cnnn3)cc2)cc1	none
CCc1nnc(NC(=O)CSc2nc(-c3ccc(F)cc3)cc(-c3ccccc3)c2C#N)s1	none
O=c1c2c(n3cnnc3n1-c1ccccc1)-c1ccccc1CC21CCCC1	none
CC(C)c1ccc(NC(=O)Nc2cc3sccc3n2C)cc1	D1 antagonist -37
C=C1CSc2nc3ccccc3c(=O)n21	D3 antag -55.4
COc1ccc(SCC(=O)Nc2ccc(N3CCN(C)CC3)c(F)c2)cc1	D3 antag -56
CCc1ccc(NC(=O)c2ccc(F)c(S(=O)(=O)NCc3ccc(Cl)c(Cl)c3)c2)cc1	none (no result: D3 antag)
CCN(C(=O)c1cc(S(=O)(=O)N2CCCC2)cn1C)c1ccc(OC)cc1	none (no result: D3 antag)
CC(C(=O)Nc1ccc(F)c(Cl)c1)N1Cc2ccccc2C1=O (configuration not stated)	none (no result: D3 antag)
O=C(Nc1nccs1)c1cn(-c2ccccc2)nc1-c1ccncc1	none (no result: D1 antagonist)
CCN(CC)CCCNc1cc(C(F)(F)F)c(C#N)c2nc3ccccc3n12	D1 agonist 46
Clc1ccc(CN2CCC(Cc3ccccc3)CC2)cc1	D3 antag -96
O=C(CCCCCNC(=O)N1CCn2c1nc1ccccc12)N[C@@H](Cc1ccccc1)C(=O)O	D3 ag 30
CN(CCC#N)C(=O)COC(=O)c1nn(-c2ccccc2)c(=O)c2ccccc12	D3 antag -58
CSCCC(NS(=O)(=O)c1cccs1)C(=O)NCc1ccc(C)cc1 (configuration not stated)	none
Cc1ccc(C(=O)CC2(O)C(=O)N(Cc3ccccc3Cl)c3ccccc32)o1 (configuration not stated)	D1 antagonist -31
O=C(CSc1nc(-c2ccccc2)c2ccccc2n1)Nc1ccc(F)cc1	none (no result: D3 antag)
CN1CCN(CCCNC(=O)c2nnc(Cc3c(F)cccc3Cl)o2)CC1	D3 antag inconclusive
COC(=O)c1ccc(OC)c(CN2C(=O)N(c3ccc(C(C)=O)cc3)S(=O)(=O)c3ccccc32)c1	none (no result: D3 antag)
CCOc1cc(CNCCO)cc(Br)c1OCc1cccs1	D1 agonist 34
CC(C)CN1C(=O)C(=O)N(CC(=O)c2ccc3c(c2)OCO3)C1=O	none
C=CCn1c(Cc2ccccc2)nc2c(cnn2-c2ccccc2)c1=O	D3 ag 39
O=[N+]([O-])c1cc(C(F)(F)F)cc([N+](=O)[O-])c1NCCNC(=S)Nc1ccc(Cl)c(Cl)c1	D1 antagonist -31.5
COc1cc(NC(=O)CSc2ncc(S(=O)(=O)c3ccc(Br)cc3)c(=O)[nH]2)cc(OC)c1	none (no result: D3 antag)
CCCCn1c(=O)c2oc3ccccc3c2n(CC(=O)Nc2cccc(Cl)c2C)c1=O	none (no result: D3 antag)
O=C(O)c1ccc(Cl)c(S(=O)(=O)NCC2CCCO2)c1 (configuration not stated)	D3 antag -54
Cc1oc(-c2cccc(Cl)c2)nc1CSc1nc2ncccc2[nH]1	none (no result: D3 antag)
Nc1nonc1-n1nnc(C(=O)N/N=C/c2ccc3c(c2)OCO3)c1-c1ccccc1	none
O=C(NCCCN1CCCC1)C1CCN(C(=O)c2cc3sccc3n2Cc2ccc(F)cc2)CC1	D3 antag -52
Clc1ccc(-c2cc3ncc4c(n3n2)-c2ccccc2OC4)cc1	none (no result: D3 antag)
Cc1cc(C)cc(OC(=O)CCN2C(=O)C3C4C=CC(C5CC45)C3C2=O)c1 (configuration not stated)	none
COc1ccc(CN(C)c2ccc(S(=O)(=O)N3CCN(C)CC3)cc2[N+](=O)[O-])cc1OC	D1 antagonist -46
O=C(Nc1ccccc1)Nc1cccc(C(F)(F)F)c1	D1 antagonist -37
COc1ccc(C(=O)CCC(=O)N2CCN(c3cccc(Cl)c3)CC2)cc1	D1 antagonist -33
COc1ccc(-c2nn(-c3ccc(F)cc3F)c3c2cnc2ccc(F)cc23)cc1	none (no result: D3 antag)
CCOc1ccc(NC(=O)CCc2nc3cccnc3n2Cc2ccc(OC)cc2)cc1	none (no result: D3 antag)
COc1ccc(-c2cc(=O)c3cc(O)ccc3o2)cc1	D1 antagonist -33.6
O=C(NC1CCCCC1)c1cc(Nc2cccc(C(F)(F)F)c2)nc2ccccc12	none (no result: D3 antag)
COC(=O)c1c(-c2ccc(OC)c(OC)c2)csc1N	D1 antagonist -33.6
Cc1cccc(NC(=O)CN2C(=O)CCn3nc(-c4cccn4C)cc32)c1C	none (no result: D3 antag)
COc1ccccc1N1CCN(Cc2ccc(C(=O)O)cc2)CC1	none
CCOc1cccc(/C(O)=C2/C(=O)C(=O)N(Cc3cccnc3)C2c2ccco2)c1 (configuration not stated)	none
O=c1[nH]c(=O)n(Cc2ccccc2)c2nc(-c3ccc(C(F)(F)F)cc3)n(CCO)c12	D1 antagonist -31
Cc1ccc(C(=O)CSc2n[nH]c(-c3ccco3)n2)cc1C	none
COc1cc2c(cc1NC(=O)CN(C)Cc1ccc(OC)c(OC)c1)oc1ccccc12	D3 ag 38
CN1C(=O)c2ccccc2Sc2ccc(NC(=O)N3CCN(c4cccc(Cl)c4)CC3)cc21	none (no result: D3 antag)
O=C(N/N=C/c1ccncc1)c1cc2c(ccc3ccccc32)o1	D1 antagonist -32
Cc1ccc(CNC(=O)c2c[nH]c3ccc(S(=O)(=O)Nc4ccc(C(C)C)cc4)cc3c2=O)cc1	none (no result: D3 antag)
Cc1ccc(C)c(-c2nc(Cn3c(=O)cc(-c4ccccc4)c4c(C)nn(C)c43)c(C)o2)c1	none (no result: D3 antag)
Cc1ccc(S(=O)(=O)N2CCCCC2)cc1NC(=O)Cn1ccsc1=N	D1 antagonist -39.1
O=C(NCCc1ccc(F)cc1)c1ccc(Cl)c(S(=O)(=O)N2CCOCC2)c1	D1 antagonist -33
CCOc1ccc2cc(-c3nnc(Nc4ccccc4F)s3)c(=O)oc2c1	none (no result: D3 antag)

Assay outcomes as filed in PubChem.
